# Assay results published in PubChem BioAssay AID1468 (National Center for Advancing Translational Sciences (NCATS), 2008).
# In all, about 280,000 compounds went through this assay and about 1,100 (0.39%) were called active. Roughly 7% stayed inconclusive and do not appear here. Calls come from the whole dose curve; as a rule, active = well fitted inhibition curve with a large enough effect; inconclusive = small, poorly fitted or top-dose-only effect, or effect the other way; inactive = flat fitted curve, though single readings scatter. The list comes from a sample in which actives are over-represented; it also holds similar structures and randomly drawn compounds. A call without a number means that no potency is given here.
# Biological target: Microtubule-associated protein tau (Homo sapiens) (UniProt P10636)
# Experiment: qHTS for Inhibitors of Tau Fibril Formation, Fluorescence Polarization; note: nearly all actives have a fitted effect of over 55% in size
# Conditions: K18 P301L tau heparin fibrillization, Alexa594 FP, 6 h; series mostly up to 57.7 µM
# Source text: NIH Molecular Libraries Probe Production Network [MLPCN]
# NIH Chemical Genomics Center [NCGC]
# Assay Provider: Carlo Ballatore, University of Pennsylvania
# The microtubule-associated protein tau is an abundant protein in the axons of neurons that stabilizes microtubules. With its ability to modulate microtubule dynamics, tau contributes directly or indirectly, to key structural and regulatory cellular functions. Particularly important is the influence tau exerts on axonal transport, which allows signaling molecules, trophic factors and other essential cellular constituents to travel along the axons. Under pathological conditions, tau becomes sequestered into insoluble aggregates called neurofibrillary tangles. This phenomenon is believed to have pathological consequences by promoting axonal transport deficits that ultimately lead to synaptic dysfunction and neuronal loss. To identify inhibitors of tau aggregation, a heparin-induced tau fibril formation assay was used that employed a recombinantly expressed fragment of tau, K18 (Q242-E372), bearing a P301L mutation (Gustke et al. 1994; Hong et al. 1998).
# Gustke, N., B. Trinczek, et al. (1994). "Domains of tau protein and interactions with microtubules." Biochemistry 33(32): 9511-22.
# Hong, M., V. Zhukareva, et al. (1998).
# Li, W. and V. M. Lee (2006). "Characterization of two VQIXXK motifs for tau fibrillization in vitro." Biochemistry 45(51): 15692-701.
# von Bergen, M., S. Barghorn, et al. (2001). "Mutations of tau protein in frontotemporal dementia promote aggregation of paired helical filaments by enhancing local beta-structure." J Biol Chem 276(51): 48165-74.
# NCGC Assay Protocol Summary:
# For screening, 2 uL/well human K18 P301L (15 uM unlabeled and 0.24 uM Alexa 594-labeled tau final concentrations) in reagent buffer (100 mM sodium acetate pH 7) was dispensed into black solid 1536-well plates (Grenier) using a solenoid-based dispenser. Following transfer of 23 nL compound or DMSO vehicle by a pin tool, 2 uL/well heparin (20 uM final concentration) in reagent buffer was added and the plate centrifuged 15 s at 1000 RPM. Plates were incubated 6 hr at 37 C and then 1 uL/well ThT (30 uM final concentration) was added. After a 1 hr ambient incubation, the plates were read by an Envision (Perkin Elmer) to monitor Alexa 594 FP (555 nm excitation and 632 nm emission).
# Keywords: NIH Roadmap, MLPCN, MLI, MLSMR, NCGC, qHTS, tau, tauopathies, Alzheimer's disease, fibril, neurodegeneration, aggregation
# Potency is the fitted concentration of half-maximal effect.
# Sequence of Microtubule-associated protein tau (Homo sapiens) (P10636 561-689 P618L limits assumed): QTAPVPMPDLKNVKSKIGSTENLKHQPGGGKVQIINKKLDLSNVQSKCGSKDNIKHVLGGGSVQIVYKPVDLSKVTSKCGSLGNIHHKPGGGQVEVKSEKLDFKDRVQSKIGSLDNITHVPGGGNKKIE
row,SMILES,Potency
1,COc1ccc(OC)c2sc(N3CCN(C(=O)C4COc5ccccc5O4)CC3)nc12 (stereo not drawn),inactive
2,CCOC(=O)C1CCCN(C(=O)c2ccc(-n3ccc4ccccc43)s2)C1 (stereo not drawn),inactive
3,O=C(COC(=O)CCCSc1nc2ccccc2[nH]1)Nc1ccc(Oc2ccccc2)cc1,15.8 µM (active)
4,COc1ccc(Nc2nc(Cl)nc(NCc3ccco3)n2)cc1,inactive
5,Oc1cc(O)c2c(c1)OC(c1ccc(O)c(O)c1)C(O)C2 (stereo not drawn),14.1 µM (active)
6,CC1CN(C(=O)N2CCC(C(=O)NCc3ccco3)CC2)c2cc(Cl)ccc2O1 (stereo not drawn),inactive
7,COc1ccc(Cl)cc1NC(=O)C(C)Sc1nc2c(c(=O)[nH]1)CCCC2 (stereo not drawn),inactive
8,O=C(NCCOc1ccccc1F)Nc1ccc(Br)cc1,inactive
9,COc1cc2c(=O)c(S(=O)(=O)c3ccc(C(C)C)cc3)cn(Cc3ccccc3C)c2cc1OC,inactive
10,CC1=C/C(=N\S(=O)(=O)c2ccccc2)C(C(C)C)=CC1=O,inactive
11,COc1ccc(N(CC(=O)NCCc2ccc(Cl)cc2)S(=O)(=O)c2c(C)nn(C)c2C)cc1,inactive
12,CCOC(=O)C1=C(C)N=c2s/c(=C\C(=O)OC)c(=O)n2C1c1ccc(OC)cc1 (stereo not drawn),inactive
13,CCc1ccccc1NC(=O)N1CCN(C(=O)c2nsc3ccccc23)CC1,inactive
14,CCN(CC)CCNC(=O)c1cc2c(=O)oc3ccc(C)cc3c2s1,inactive
15,N#C/C(=C\C1=C(N2CCOCC2)C(=C\c2ccccc2)/CC1)C(=O)Nc1ccccc1F,25.1 µM (active)
16,CC(C)S(=O)(=O)c1csc(NC(=O)Nc2ccc(Cl)cc2)c1Cl,31.6 µM (active)
17,COCC(=O)Nc1nnc(COc2ccccc2)s1,inactive
18,CC1CCCCN1CC(=O)N1CCCc2c1c(=O)oc1ccc(OCc3ccccc3)cc21 (stereo not drawn),inactive
19,COc1ccc(S(=O)(=O)NC(C)C)cc1C(=O)NC1CCCCC1,inactive
20,O=C(CCCn1c(=O)c2cccn2c2cccnc21)NCc1ccc(F)cc1,inactive
21,Cc1cc(Nc2ccccc2)nc(N)n1,inactive
22,Cc1ccc(-c2nc3ccccc3[nH]c2=O)cc1,inactive
23,Cc1ccc(NC(=O)Nc2cc(-c3ccccc3)nn2C)cc1Cl,14.1 µM (active)
24,Cc1cc(C)c2oc(C(=O)Nc3c(C(=O)Nc4ccccc4)oc4ccccc34)cc(=O)c2c1,inactive
25,CCOC(=O)N1CCc2c(sc(NCc3cccc(F)c3)c2C(=O)Nc2ccccc2OCC)C1,inactive
26,Oc1ccc2ccccc2c1C=Nc1ccccc1,inactive

row,SMILES,Potency
1,O=C(Nc1nnc(SCc2ccccc2)s1)c1ccco1,inactive
2,CCOC(=O)c1ccc(NC2=CC(c3ccc(OCC)cc3)N(c3ccc(C(=O)OCC)cc3)C2=O)cc1 (stereo not drawn),inactive
3,CN(c1ccccc1)c1nc(N)c([N+](=O)[O-])c(NCc2ccco2)n1,inactive
4,Cc1ccc(Cn2c(=O)n(CCCC(=O)NCc3ccccc3Cl)c(=O)c3ccccc32)cc1,inactive
5,COc1ccc(OC)c(CNC(=O)Cn2nc(C)c3c(C)n(-c4ccccc4)nc3c2=O)c1,inactive
6,Cc1nn(C)c2c1c(C(F)(F)F)cc(=O)n2C(C)C(=O)NCc1ccc(Cl)cc1 (stereo not drawn),inactive
7,O=C(Nc1ccc(Br)cc1)c1ccc(Br)c(S(=O)(=O)NCc2ccccc2)c1,12.6 µM (active)
8,Cc1cccc(NC(=O)CSc2nc3c([nH]c4ccccc43)c(=O)n2-c2cc(C)cc(C)c2)c1,inactive
9,Cc1c(C(=O)N2CCCC2)oc2c1-c1nn(CC(=O)NCc3ccc(OC(C)C)cc3)cc1CC2,inactive
10,Cc1ccc(S(=O)(=O)c2ccc(Oc3ccccc3)cc2)cc1,inactive
11,CCOC(=O)c1cccc(NS(=O)(=O)c2cc(-c3cnc(C)o3)ccc2OC)c1,inactive
12,Brc1ccc2c(c1)NC(c1cccnc1)=NC(c1ccccc1)=N2,inactive
13,CSc1nc(-c2ccccc2)nc(C(Cl)Cl)n1,inactive
14,CC(=O)Oc1c2c(c3c(c1CC=C(C)C)O[C@@]14C(=CC5CC1C(C)(C)OC4(C/C=C(\C)C(=O)O)C5=O)C3=O)OC(C)(CCC=C(C)C)C=C2 (stereo partly drawn),35.5 µM (active)
15,c1ccc(-n2nnnc2N2CCOCC2)cc1,inactive
16,CCCC(=O)Nc1cc(C(=O)NCc2ccc(OC)cc2)ccc1S(=O)(=O)c1ccc(Cl)cc1,inactive
17,Cc1cc(C)c(NC(=O)Cn2c(SCC(=O)NCc3ccccc3)nc3ccccc32)c(C)c1,inactive
18,O=C(CCN1C(=O)/C(=C/c2cccs2)SC1=S)NNC(=O)c1cccc(O)c1,35.5 µM (active)
19,COc1ccc(C)cc1NC(=O)COCc1cc(-c2cccs2)on1,inactive
20,Cc1cccc(Nc2cc(C)nc(-n3nc(C)cc3C)n2)c1,inactive
21,COc1ccc(-c2cn3nc(N4CCCC(C(=O)NCCCOC(C)C)C4)sc3n2)cc1 (stereo not drawn),inactive
22,CC1=C/C(=N\OS(=O)(=O)c2ccccc2)C=CC1=O,12.6 µM (active)
23,COc1ccc(NC(=O)CSc2nc3ccccc3[nH]2)cc1,inactive
24,COc1ccc(-c2csc(NC3OC(=O)c4ccccc43)n2)cc1 (stereo not drawn),inactive
25,CCc1ccc(NC(=O)CN2CCSc3ccc(S(=O)(=O)N4CCCC4)cc32)cc1,inactive
26,CCC(C)NC(=O)C1c2ccccc2Oc2ccccc21 (stereo not drawn),inactive

row,SMILES,Potency
1,CCOc1ccc(-c2nonc2NC(=O)c2oc3ccc(CC)cc3c2C)cc1,inactive
2,Cc1ccccc1CN1CCC(CNC(=O)c2cc3ccc4cccnc4c3[nH]2)CC1,inactive
3,Cc1ccc(OCCn2c(CNc3ccccc3C)nc3ccccc32)cc1,inactive
4,Oc1c(C=Nc2cccc3nsnc23)ccc2ccccc12,3.98 µM (active)
5,CCc1ccc(-c2cc(C(=O)NCc3ccco3)c3ccccc3n2)s1,28.2 µM (active)
6,CCOc1ccccc1CNCc1c(C(=O)O)c(C)n(Cc2ccc(C)cc2)c1C,inactive
7,Cc1cccc(CC(=O)N2CC(=O)Nc3ccc(F)cc3C2c2ccccc2)c1 (stereo not drawn),inactive
8,CC(C)c1ccc(NS(=O)(=O)c2ccc3[nH]cc(C(=O)NC4CCCC4)c(=O)c3c2)cc1,11.2 µM (active)
9,CCNS(=O)(=O)c1ccc(NC(=O)Nc2cccc(C(F)(F)F)c2)cc1,25.1 µM (active)
10,COc1ccccc1CNC(=O)NCc1noc2ccc(C)cc12,inactive
11,Cc1ccc(-c2nnc(-c3ccc(NC(=O)c4cccs4)cc3)o2)cc1,inactive
12,CCOc1ccccc1NC(=O)Cn1c(=O)n(Cc2ccco2)c(=O)c2sc3ccccc3c21,inactive
13,COc1ccc(-c2csc(-c3c(N)c(C(=O)c4ccc(OC)c(OC)c4)n4ccccc34)n2)cc1,inactive
14,NS(=O)(=O)c1ccc(CCNC(=O)Nc2ccc(Cl)cc2)cc1,inactive
15,O=C(Nc1ccccc1)Nc1ccccc1C(=O)NCc1ccco1,inactive
16,COc1ccc(S(=O)(=O)NCc2cccn2Cc2cccc(C)c2)cc1Cl,inactive
17,O=C(CNS(=O)(=O)c1cccs1)N1CCN(c2ccccc2Cl)CC1,inactive
18,O=C(OCc1cc(=O)n2nc(C3CC3)sc2n1)c1ccccc1Cl,inactive
19,CSc1nc(Nc2ccc(F)cc2)cc(-c2ccccc2)n1,15.8 µM (active)
20,O=C1C(c2ccccn2)=[N+]([O-])c2ccccc21,7.94 µM (active)
21,O=C1CCCC2=C1C(c1ccccc1)n1c(s/c(=C/c3cccc(F)c3)c1=O)=N2 (stereo not drawn),inactive
22,Cc1ccc(Cl)cc1N1CCN(C(=O)CN2C(=O)COc3ccc(S(=O)(=O)N4CCOCC4)cc32)CC1,inactive
23,Cc1cc(NC(=O)Nc2ccccc2)n(-c2ccccc2)n1,inactive
24,Cc1nnc(N2CCC(C(=O)Nc3ccc(F)cc3)CC2)c2nn(-c3ccc(Cl)cc3)c(C)c12,inactive
25,CCN(CC)c1ccc(/C=N/Nc2nc(C)cc(C)n2)c(O)c1,inactive
26,COc1ccc(C2CC(c3ccccc3)=NN2C(=O)CSc2nccc(=O)[nH]2)cc1 (stereo not drawn),inactive

row,SMILES,Potency
1,COc1ccc(OC)c(NC(=O)CSc2nc3ccccc3nc2N2CCCCC2)c1,inactive
2,O=C(Nc1ccc2ccccc2c1)Nc1ccc2snnc2c1,11.2 µM (active)
3,O=C(CSc1nnnn1-c1ccc(O)cc1)c1ccc(F)cc1,inactive
4,CCN(CC)c1ccc2c(Nc3ccccc3)c(C=O)c(=O)oc2c1,inactive
5,Cc1ccnc(SCC(N)=O)n1,inactive
6,O=C(CSc1nnnn1-c1ccc(O)cc1)N1N=C(c2ccc3ccccc3c2)CC1c1ccccc1 (stereo not drawn),25.1 µM (active)
7,O=S(=O)(c1ccccc1)c1nc(-c2ccc(Cl)cc2Cl)oc1N1CCCCC1,inactive
8,Fc1ccc(C(Nc2ccc(Cl)c(C(F)(F)F)c2)c2nnc(-c3ccccc3)o2)cc1 (stereo not drawn),inactive
9,COCCn1c(SCC(=O)c2cc(C)ccc2C)nc2cc(C(=O)NC3CCCC3)ccc2c1=O,inactive
10,COc1ccc(NC(=O)Cn2c(=O)n(Cc3ccc(C(=O)NCc4ccccc4Cl)cc3)c(=O)c3ccccc32)cc1,25.1 µM (active)
11,COc1ccc2c(c1OC)C(=O)OC2c1c(O)nc(SC)n(-c2ccccc2)c1=O (stereo not drawn),inactive
12,Cc1ccnc(-n2sc3ccccc3c2=O)n1,25.1 µM (active)
13,CCN(CC)c1ccc2oc(=O)c(C)nc2c1,12.6 µM (active)
14,CSc1ncc(Cl)c(C(=O)Nc2ccc(S(=O)(=O)N3CCCC(C)C3)cc2)n1 (stereo not drawn),inactive
15,COc1cccc(NC(=O)NCc2ccc(F)cc2)c1,inactive
16,CCOC(=O)N1CCc2c(sc3c2c(=O)n(-c2ccc(CC)cc2)c(=O)n3C)C1,inactive
17,CC/C(O)=N\S(=O)(=O)c1ccc(N=NN(C)C)cc1,inactive
18,CC(=O)c1cccc(NC(=O)c2nc(-c3ccccc3)n(-c3cccc(C)c3)n2)c1,inactive
19,Cn1ccc(NC(=O)Nc2ccc(Cl)cc2)n1,inactive
20,COc1ccc(OC)c(C2C3=C(N=c4s/c(=C\c5cccc(O)c5)c(=O)n42)c2ccccc2CC3)c1 (stereo not drawn),22.4 µM (active)
21,CC(=O)c1ccc(N2CCN(C(=O)c3ccc4nc[nH]c4c3)CC2)cc1,inactive
22,O=C(c1cccnc1)N(c1cc2sc(=O)oc2c2ccccc12)S(=O)(=O)c1ccccc1,17.8 µM (active)
23,COc1ccc(Cn2c(=O)c3oc4ccccc4c3n(CC(=O)Nc3ccc(F)cc3F)c2=O)cc1,inactive
24,Cc1ccccc1CNC(=O)c1cccc(NC(=O)c2nsc3ccccc23)c1,inactive
25,COc1ccc(OC)c(-c2noc(N3CCN(c4cc(Cl)ccc4C)CC3)n2)c1,inactive
